Results filed as inconclusive are left out. Calls of active or inactive are those of the source. Calls follow the shape of the full dose curve.

The first experiment can be described thus: qHTS Assay for Lipid Storage Modulators (AID 1519). As to activity change, negative = inhibition: % is scaled to controls: 0 for no effect and ±100 for the full control effect. To be noted: Drosophila S3 cells, BODIPY lipid droplet/cell ratio, laser cytometry; at 57.5 µM (top of the series); cells loaded with oleic acid. The method in brief:
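Cells seeded at 5,000 per well were treated with compounds over a concentration series and loaded with oleic acid (400 uM, as added). Lipid droplet fluorescence (488 nm excitation, 500-530 nm channel) was read by laser-scanning cytometry and normalized to 20 uM Triacsin C.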
A general note: In qHTS, concentration-response curves come from the screen itself.
`Cc1noc(C)c1C(=O)N1CCC[C@@]2(CCN(C(=O)NC(C)C)C2)C1`: the activity change, negative = inhibition is 3.68% (inactive).

With `COCC(=O)N1CCC2(CC1)CN(C(=O)Nc1cccc(C#N)c1)C2`, the activity change, negative = inhibition is 1.93% (inactive).

Turning to `Cc1noc(C)c1C(=O)N1CCC2(CCN(C(=O)NC(C)C)CC2)CC1`, the activity change, negative = inhibition is 4.44% (inactive).

For `O=C(Nc1ccccc1)N1CC[C@@]2(CCCN(C(=O)c3ccco3)C2)C1`, the activity change, negative = inhibition was 0.607% (inactive).

Take `CC(=O)N1CCC2(CCCN(c3ccccn3)C2)CC1`: the activity change, negative = inhibition is 5.15% (inactive).

Turning to `CC(=O)N1CCC2(CCN(Cc3ccncc3)CC2)CC1`, the activity change, negative = inhibition is 2.82% (inactive).

`O=C(Nc1cccc(F)c1)N1CCC2(CCNCC2)CC1`: the activity change, negative = inhibition is 2.6% (inactive).

Turning to `COCC(=O)N1CCC2(CC1)CN(C(=O)Nc1cccc(F)c1)C2`, the activity change, negative = inhibition was 8.39% (inactive).

For `COCC(=O)N1CCC2(CC1)CN(Cc1cc(C(F)(F)F)cc(C(F)(F)F)c1)C2`, the activity change, negative = inhibition is -7.21% (inactive).

In the case of `COCC(=O)N1CCC2(CCCN(C(=O)Nc3cccc(F)c3)C2)CC1`, the activity change, negative = inhibition is 7.2% (inactive).

For `COCC(=O)N1CCC2(CC1)CN(C(=O)Nc1ccc(OC)cc1)C2`, the activity change, negative = inhibition is 3.11% (inactive).

For the compound `Cn1cccc1C(=O)N1CCC2(CC1)CN(C(=O)Nc1ccccc1)C2`, the activity change, negative = inhibition was 5.97% (inactive).

Consider `COC(=O)N1CCC[C@@]2(CCN(C(=O)Nc3ccccc3)C2)C1`, for which the activity change, negative = inhibition was 3.74% (inactive).

As to `O=C(c1ccncc1)N1CCC2(CC1)CN(c1ncccn1)C2`, the activity change, negative = inhibition is 0.437% (inactive).

Regarding `CC(C)NC(=O)N1CCC2(CC1)CCN(C(=O)c1ccco1)CC2`, the activity change, negative = inhibition is 3.89% (inactive).

Consider `O=C(Nc1ccccc1)N1CC2(CCN(C(=O)c3ccco3)CC2)C1`, for which the activity change, negative = inhibition is 5.54% (inactive).

As to `COc1ccccc1CN1CCCC2(CCNCC2)C1`, the activity change, negative = inhibition was 6.8% (inactive).

Regarding `COC(=O)N1CCC[C@@]2(CCN(c3ccccn3)C2)C1`, the activity change, negative = inhibition was 5.17% (inactive).

With `Cn1cccc1C(=O)N1CCC2(CCN(C(=O)Nc3cccc(F)c3)CC2)CC1`, the activity change, negative = inhibition was 6.54% (inactive).

`O=C(c1csnn1)N1CCC2(CC1)CN(Cc1cc(C(F)(F)F)cc(C(F)(F)F)c1)C2`: the activity change, negative = inhibition is -4.63% (inactive).

Consider `O=C(Nc1ccccc1)N1CCC2(CC1)CCN(C(=O)c1csnn1)CC2`, for which the activity change, negative = inhibition was 4.48% (inactive).

For `CN1CCC2(CC1)CCN(C(=O)c1cc(C(F)(F)F)cc(C(F)(F)F)c1)CC2`, the activity change, negative = inhibition is 1.93% (inactive).

In the case of `CC(=O)N1CCC2(CCN(Cc3nccs3)CC2)CC1`, the activity change, negative = inhibition was -0.294% (inactive).

In the case of `COc1ccccc1CN1CCC2(CC1)CCN(C(C)=O)CC2`, the activity change, negative = inhibition was 0.897% (inactive).

In the case of `CS(=O)(=O)N1CCC2(CCN(C(=O)Nc3cccc(C#N)c3)CC2)CC1`, the activity change, negative = inhibition is 2.84% (inactive).

Consider `COc1ccc(NC(=O)N2CCC3(CC2)CCN(C(=O)c2cnccn2)CC3)cc1`, for which the activity change, negative = inhibition was 7.44% (inactive).

Take `O=C(c1ccco1)N1CCC2(CC1)CCN(c1ccccc1)CC2`: the activity change, negative = inhibition is 1.71% (inactive).

In the case of `COc1ccc(NC(=O)N2CC[C@@]3(CCCNC3)C2)cc1`, the activity change, negative = inhibition was -2.79% (inactive).

Turning to `Cc1noc(C)c1C(=O)N1CCC[C@@]2(CCN(c3ncccn3)C2)C1`, the activity change, negative = inhibition was -1.94% (inactive).

Turning to `COC(=O)N1CCC2(CC1)CN(C(=O)Nc1ccccc1)C2`, the activity change, negative = inhibition was 5.14% (inactive).

For `COCC(=O)N1CCC2(CC1)CCN(C(=O)Nc1cccc(F)c1)CC2`, the activity change, negative = inhibition is 0.649% (inactive).

Regarding `O=C(Nc1ccccc1)N1CCC2(CC1)CCN(C(=O)c1cnccn1)CC2`, the activity change, negative = inhibition is 6.14% (inactive).

For `COC(=O)N1CCC2(CCN(Cc3nccs3)CC2)CC1`, the activity change, negative = inhibition is 2.86% (inactive).

With `COc1ccc(NC(=O)N2CC3(CCN(C(=O)c4ccco4)CC3)C2)cc1`, the activity change, negative = inhibition was 5.26% (inactive).

As to `COc1ccc(NC(=O)N2CC3(CCN(C(=O)c4c(C)noc4C)CC3)C2)cc1`, the activity change, negative = inhibition was 4.67% (inactive).

As for `CC(C)NC(=O)N1CC[C@@]2(CCCN(C(=O)c3cccn3C)C2)C1`, the activity change, negative = inhibition was 3.5% (inactive).

Turning to `FC(F)(F)c1cc(CN2CC3(CCNCC3)C2)cc(C(F)(F)F)c1`, the activity change, negative = inhibition is -2.16% (inactive).

For `O=C(Nc1cccc(F)c1)N1CC2(CCN(S(=O)(=O)c3ccccc3)CC2)C1`, the activity change, negative = inhibition was -4.83% (inactive).

For `COCC(=O)N1CCC[C@@]2(CCN(c3ncccn3)C2)C1`, the activity change, negative = inhibition is -2.11% (inactive).

Still in this experiment, the particulars now being: Drosophila S3 cells, BODIPY lipid droplet/cell ratio, laser cytometry; measured here: cell count channel max response; cells loaded with oleic acid.
Regarding `Cc1noc(C)c1C(=O)N1CCC[C@@]2(CCN(C(=O)NC(C)C)C2)C1`, the max response amounted to 13.4%.

Consider `COCC(=O)N1CCC2(CC1)CN(C(=O)Nc1cccc(C#N)c1)C2`, for which the max response was found to be 8.59%.

Turning to `Cc1noc(C)c1C(=O)N1CCC2(CCN(C(=O)NC(C)C)CC2)CC1`, the max response was 4.63%.

With `O=C(Nc1ccccc1)N1CC[C@@]2(CCCN(C(=O)c3ccco3)C2)C1`, the max response was 5.04%.

As for `CC(=O)N1CCC2(CCCN(c3ccccn3)C2)CC1`, the max response came out at 19.4%.

Consider `CC(=O)N1CCC2(CCN(Cc3ccncc3)CC2)CC1`, for which the max response is 7.01%.

As for `O=C(Nc1cccc(F)c1)N1CCC2(CCNCC2)CC1`, the max response turned out to be 17.4%.

Take `COCC(=O)N1CCC2(CC1)CN(C(=O)Nc1cccc(F)c1)C2`: the max response worked out at 17.5%.

As for `COCC(=O)N1CCC2(CC1)CN(Cc1cc(C(F)(F)F)cc(C(F)(F)F)c1)C2`, the max response worked out at 25.1%.

In the case of `COCC(=O)N1CCC2(CCCN(C(=O)Nc3cccc(F)c3)C2)CC1`, the max response amounted to 4.52%.

For the compound `COCC(=O)N1CCC2(CC1)CN(C(=O)Nc1ccc(OC)cc1)C2`, the max response was determined as 23%.

For `Cn1cccc1C(=O)N1CCC2(CC1)CN(C(=O)Nc1ccccc1)C2`, the max response came out at 8.17%.

In the case of `COC(=O)N1CCC[C@@]2(CCN(C(=O)Nc3ccccc3)C2)C1`, the max response was -3.53%.

Take `O=C(c1ccncc1)N1CCC2(CC1)CN(c1ncccn1)C2`: the max response was found to be 22.4%.

Turning to `CC(C)NC(=O)N1CCC2(CC1)CCN(C(=O)c1ccco1)CC2`, the max response was determined as 8.07%.

Take `O=C(Nc1ccccc1)N1CC2(CCN(C(=O)c3ccco3)CC2)C1`: the max response came to 21.9%.

As for `COc1ccccc1CN1CCCC2(CCNCC2)C1`, the max response stood at 4.5%.

With `COC(=O)N1CCC[C@@]2(CCN(c3ccccn3)C2)C1`, the max response was 2.62%.

In the case of `Cn1cccc1C(=O)N1CCC2(CCN(C(=O)Nc3cccc(F)c3)CC2)CC1`, the max response was 18.2%.

Take `O=C(c1csnn1)N1CCC2(CC1)CN(Cc1cc(C(F)(F)F)cc(C(F)(F)F)c1)C2`: the max response turned out to be 8.43%.

For the compound `O=C(Nc1ccccc1)N1CCC2(CC1)CCN(C(=O)c1csnn1)CC2`, the max response was determined as 16.6%.

Turning to `CN1CCC2(CC1)CCN(C(=O)c1cc(C(F)(F)F)cc(C(F)(F)F)c1)CC2`, the max response is -7.21%.

As for `CC(=O)N1CCC2(CCN(Cc3nccs3)CC2)CC1`, the max response came to 3.24%.

On to `COc1ccccc1CN1CCC2(CC1)CCN(C(C)=O)CC2`, for which the max response was 3.13%.

Regarding `CS(=O)(=O)N1CCC2(CCN(C(=O)Nc3cccc(C#N)c3)CC2)CC1`, the max response was -15.9%.

Regarding `COc1ccc(NC(=O)N2CCC3(CC2)CCN(C(=O)c2cnccn2)CC3)cc1`, the max response came out at 7.1%.

Regarding `O=C(c1ccco1)N1CCC2(CC1)CCN(c1ccccc1)CC2`, the max response came out at 23.3%.

For the compound `COc1ccc(NC(=O)N2CC[C@@]3(CCCNC3)C2)cc1`, the max response is -3.47%.

Take `Cc1noc(C)c1C(=O)N1CCC[C@@]2(CCN(c3ncccn3)C2)C1`: the max response amounted to 7.95%.

As to `COC(=O)N1CCC2(CC1)CN(C(=O)Nc1ccccc1)C2`, the max response is -14.6%.

Consider `COCC(=O)N1CCC2(CC1)CCN(C(=O)Nc1cccc(F)c1)CC2`, for which the max response was 10.1%.

On to `O=C(Nc1ccccc1)N1CCC2(CC1)CCN(C(=O)c1cnccn1)CC2`, for which the max response amounted to 7.98%.

Regarding `COC(=O)N1CCC2(CCN(Cc3nccs3)CC2)CC1`, the max response was 6.91%.

In the case of `COc1ccc(NC(=O)N2CC3(CCN(C(=O)c4ccco4)CC3)C2)cc1`, the max response is 0.813%.

As to `COc1ccc(NC(=O)N2CC3(CCN(C(=O)c4c(C)noc4C)CC3)C2)cc1`, the max response was 5.82%.

As to `CC(C)NC(=O)N1CC[C@@]2(CCCN(C(=O)c3cccn3C)C2)C1`, the max response was -17.7%.

Turning to `FC(F)(F)c1cc(CN2CC3(CCNCC3)C2)cc(C(F)(F)F)c1`, the max response was -18%.

With `O=C(Nc1cccc(F)c1)N1CC2(CCN(S(=O)(=O)c3ccccc3)CC2)C1`, the max response is -8.16%.

Regarding `COCC(=O)N1CCC[C@@]2(CCN(c3ncccn3)C2)C1`, the max response was 19.1%.
